Assay: growth suppression of yeast trafficking mutant, preliminary HTS, modulators of trafficking downstream of Golgi apparatus project, 1536-format plate, OD 615 nm (AID 637)
Details: yeast transport mutant growth, absorbance 615 nm, 18 h; stronger effect = higher value; in the data active means inhibition above about 30%; inactive means the rest

inhibition, inactive:
Cn1c(=O)[nH]c(=O)c2c1nc(N1CCNCC1)n2CCOc1ccccc1 10.8%, COc1ccc(CC(NC(C)=O)C(=O)NC2CCN(c3nc(C)cc(C)c3C#N)CC2)c(OC)c1 (centres undefined) 2.17%, C[C@H](NC(=O)NCc1cccs1)C(=O)O -4.43%, O=C(CCS(=O)(=O)c1cc(Br)cc2c1N(C(=O)C1CC1)CC2)NCC1CCCO1 (centres undefined) 11.8%, CCC1CCCCN1C(=O)Cn1c(C(=O)OC)cc2sc(Cl)cc21 (centres undefined) -0.67%, CC(=O)c1cnc2cc(-c3ccccc3)nn2c1C -10.7%, CCOC(=O)C1CCN(S(=O)(=O)c2cc(Cl)c(C)cc2OC)CC1 -3.39%, CCCN1CCN(C(=O)Cn2c(=O)oc3cc(S(=O)(=O)NCc4ccccc4)ccc32)CC1 -0.98%, COc1ccc(S(=O)(=O)N2CCC(C(=O)c3ccc4c(c3)OCCO4)CC2)cc1 -8.69%, CCCC(=O)Nc1nnc(CC(=O)OCC)s1 -7.14%, c1ccc(OCCCn2nnc(-c3cccnc3)n2)cc1 -5.83%, CC(=O)N1C(=O)N(C)C2C1N(C(C)=O)C(=O)N2C (centres undefined) -6.45%, COc1cccc(NC(=O)N2CCCC2C(=O)NC(C)C)c1 (centres undefined) 9.51%, c1ccc2ncc(-n3cnnn3)cc2c1 5.74%, CC(=O)Nc1ccc(OC(=O)c2cccnc2)cc1 -3.17%, O=C(CN1C(=O)c2cccc3cccc1c23)N1CCN(c2ccccc2)CC1 -1.5%, CSc1ccccc1NC(=O)c1c(Br)cnn1C -4.44%, O=C(c1ccccc1Oc1nnnn1-c1ccccc1)N1CCOCC1 -5.67%, O=C(CSc1nnc(COc2ccc(Cl)cc2)o1)N1CCN(c2ccccc2)CC1 3.11%, CCOC(=O)c1ccccc1NC(=O)Cn1cnc2c(cnn2-c2ccc(OC)cc2)c1=O 1.83%, COC(=O)c1c(C)oc2ccc(NS(=O)(=O)c3cccs3)cc12 5.9%, COc1cc2[nH]c(=O)n(CCC(=O)N3CCc4ccccc4C3)c(=O)c2cc1OC -2.33%, CCOC(=O)c1c(NC(=O)CSc2nnc(-c3cccnc3)o2)sc(C)c1C -8.73%, CC1CCN(C(=O)CSc2nnc(-c3ccc(S(=O)(=O)N4CCOCC4)cc3)n2C)CC1 -2.62%

From PubChem BioAssay
